Compounds without any hit were thinned out: in the full panel of roughly 83,000, 20% have a hit.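 Interpretation: 100, growth as untreated; towards 0, rising growth inhibition; 0, no net growth; 0 to -100, cell death. Compounds scoring below 10 were considered active.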 Activity calls are given as the source filed them.

The subject of this assay is SR leukemia. Nature of the assay: NCI-60 one-dose screen, 48 h (100 = growth as untreated, 0 = no growth, -100 = all killed). Conditions: 10 µM unless noted.
`O=C(COc1ccc(/C=C2\SC(=O)NC2=O)cc1)Nc1ccc(C(=O)/C=C/c2cc3ccccc3nc2Cl)cc1`: the growth was 31.3% (inactive).

Regarding `CC(C)Sc1nc(NC2CC2)c(C#N)c(-c2ccccc2)n1`, the growth is 96.5% (inactive).

As to `O=C(COc1cccc2cccnc12)Nc1ccc(C(=O)/C=C/c2ccc(Cl)cc2)cc1`, the growth was 61.1% (inactive). Next, `Oc1ccc(CSc2nnc(-c3ccc(Br)cc3)n2-c2ccccc2)c2cccnc12`: 37.7% (inactive). Under `COc1ccccc1N1CCN(C2=NN=C(c3cccc(Cl)c3)c3ccccc3C2)CC1` stands -15.3% (active). Under `O=C1/C(=C/c2ccc([N+](=O)[O-])cc2)SC(=Nc2ccccc2)N1Nc1ccccc1` stands 0.29% (active); under `COc1ccc([C@H]2c3[nH]c4ccccc4c3C[C@@H]3C(=O)N(C4CCN(Cc5ccccc5)CC4)CC(=O)N23)c(OC)c1`, 29.9% (inactive); under `CC1OC(O[C@@H]2[C@H](O)C(CO)OC(O[C@H]3COC(O[C@H]4CC[C@]5(C)[C@H]6CC[C@]78OC[C@@]9(CCC(C)(C)C[C@H]97)[C@H](O)C[C@@]8(C)[C@]6(C)CC[C@H]5C4(C)C)[C@@H](OC4OC(CO)[C@@H](O)[C@@H](O)[C@@H]4O)[C@@H]3O)[C@H]2OC2OC[C@@H](O)[C@@H](O)[C@@H]2O)[C@@H](O)[C@@H](O)[C@H]1O` (some centres not stated), -51.3% (active).

Regarding `N#Cc1c(-c2cccs2)cc(-c2cnccn2)nc1SCC(=O)NNC(=S)Nc1ccc(F)cc1`, the growth is 85.1% (inactive).

For the compound `O=C1NC(=O)c2c1c1c3ccccc3ccc1c1[nH]c3ccccc3c21`, the growth was -9.49% (active). Next, `COc1ccc(-c2ccc3c4c(cccc24)C(=O)N(N2C(=O)c4cccc5cccc(c45)C2=O)C3=O)cc1`: 95.3% (inactive); `NS(=O)(=O)c1ccc(Nc2nc(N/N=C/c3ccc(C(F)(F)F)cc3)nc(Nc3ccccc3)n2)cc1`: 7.13% (active). Under `COc1cc(CNC(=O)/C=C/c2ccccc2)ccc1OCC(=O)NO` stands 97% (inactive); under `NS(=O)(=O)c1ccc(Nc2nc(N/N=C/c3ccc(F)cc3)nc(Nc3ccccc3)n2)cc1`, 57.7% (inactive); under `C=C1C(=O)O[C@@H]2C[C@@H](C)[C@H](OC)CC(=O)[C@](C)(OC(C)=O)C[C@H](OC(=O)/C(C)=C\C)[C@@H]12`, 1.2% (active). Regarding `O=C(c1ccc(O)cc1)[C@@H]1[C@@H]2CCCN2[C@@]2(C(=O)N(C(=O)c3ccc(F)cc3)c3ccccc32)[C@H]1c1ccc(F)cc1`, the growth is 60.8% (inactive). Under `Cc1ccc(-n2cc(/C=C/C(=O)c3ccc(S(C)(=O)=O)cc3)c(-c3ccc(S(C)(=O)=O)cc3)n2)cc1` stands 44% (inactive); under `Cc1ccc(Cc2cnc(NC(=O)/C(C#N)=C/c3ccc(-c4ccc(Cl)cc4)o3)s2)cc1`, 85.9% (inactive). Next, `C=C(C)C(=O)O[C@H]1C[C@@]2(C)OC(=CC2=O)/C(C)=C\[C@H]2OC(=O)C(=C)[C@H]12`: -19.6% (active); `CCN(CC)CCN1C(=O)c2c(c3c4cc(Br)ccc4[nH]c3c3ccc4ccccc4c23)C1=O`: -24.6% (active). Regarding `Oc1ccc(CSc2nnc(-c3ccc(Oc4ccccc4)cc3)o2)c2cccnc12`, the growth is 32.2% (inactive). On to `O=C1c2c(c3c4cccnc4[nH]c3c3ccc4ccccc4c23)C(=O)N1CCN1CCOCC1`, for which the growth is 21.8% (inactive).

As for `O=c1[nH]c(CCl)nc2c1cnn2-c1ccccc1`, the growth is 87.1% (inactive). Next, `C=C1C(=O)O[C@@H]2/C=C(/C)C3=CC(=O)[C@@](C)(C[C@H](OC(=O)/C(C)=C\C)[C@@H]12)O3`: 2.49% (active). For `O=C1CC2(CCOCC2)Oc2ncccc21`, the growth was 15% (inactive). Next, `O=C(Nc1ccc(F)cc1)c1cc(-c2ccc(F)cc2F)ccc1O`: 26.2% (inactive).

As for `COc1ccc(/C=N\NC(=O)c2ccc3nc(-c4ccc(Br)cc4)[nH]c3c2)cc1`, the growth is 11.8% (inactive).

For `O=C(O)c1ccc(-n2cc(CNc3ccc(Cl)cc3)c(-c3ccc(F)cc3)n2)cc1`, the growth was 121% (inactive).

For `COc1cc(/C=N/n2cnc3oc(-c4ccccc4)cc3c2=N)cc(CN2CCCC2)c1O`, the growth was 27.4% (inactive).

Consider `CCOC(=O)c1c(NCC(=O)Nc2cccc(Cl)c2)sc2c1CCCC2`, for which the growth was 69.4% (inactive). Next, `Cc1ccc(-c2csc(N/N=C/c3nc4ccccc4n3C3CC3)n2)cc1`: 25.1% (inactive). `C#C[C@]1(O)CC[C@H]2[C@@H]3CC=C4c5sc(Nc6cccc(C)n6)nc5CC[C@]4(C)[C@H]3CC[C@@]21C`: the growth was -25% (active).

The values are drawn from PubChem BioAssay (NCI).
